# Laboratory results as given in PMC10954555.
# Key:
# [1] = molecular target: Large ribosomal subunit protein uL5 (UniProt P62913); assay: cross-linking mass spectrometry; other
# [2] = molecular target: Actin, cytoplasmic 2 (UniProt P63261); assay: other; cross-linking mass spectrometry; other
# [3] = molecular target: Bromodomain-containing protein 3 (UniProt Q15059); assay: other; cross-linking mass spectrometry; other
# [4] = molecular target: DNA-directed RNA polymerase II subunit RPB3 (UniProt P19387); assay: other; cross-linking mass spectrometry; other
# [5] = molecular target: DNA-directed RNA polymerase II subunit RPB1 (UniProt P24928); assay: other; affinity purification or IP with mass spectrometry; other
# [6] = molecular target: High mobility group nucleosome-binding domain-containing protein 3 (UniProt Q15651); assay: other; cross-linking mass spectrometry; other
# [7] = molecular target: Large ribosomal subunit protein eL34 (UniProt P49207); assay: other; cross-linking mass spectrometry; other
# [8] = molecular target: Large ribosomal subunit protein eL8 (UniProt P62424); assay: other; cross-linking mass spectrometry; other
# [9] = molecular target: Large ribosomal subunit protein uL2 (UniProt P62917); assay: other; cross-linking mass spectrometry; other
# [10] = molecular target: Large ribosomal subunit protein eL6 (UniProt Q02878); assay: other; cross-linking mass spectrometry; other
# [11] = molecular target: RNA polymerase II-associated factor 1 homolog (UniProt Q8N7H5); assay: other; cross-linking mass spectrometry; other
# [12] = molecular target: RNA-binding protein 8A (UniProt Q9Y5S9); assay: other; cross-linking mass spectrometry; other
# [13] = molecular target: Replication factor C subunit 5 (UniProt P40937); assay: other; cross-linking mass spectrometry; other
# [14] = molecular target: Retinoblastoma-binding protein 5 (UniProt Q15291); assay: other; cross-linking mass spectrometry; other
# Sequence of Retinoblastoma-binding protein 5 (Q15291 whole entry): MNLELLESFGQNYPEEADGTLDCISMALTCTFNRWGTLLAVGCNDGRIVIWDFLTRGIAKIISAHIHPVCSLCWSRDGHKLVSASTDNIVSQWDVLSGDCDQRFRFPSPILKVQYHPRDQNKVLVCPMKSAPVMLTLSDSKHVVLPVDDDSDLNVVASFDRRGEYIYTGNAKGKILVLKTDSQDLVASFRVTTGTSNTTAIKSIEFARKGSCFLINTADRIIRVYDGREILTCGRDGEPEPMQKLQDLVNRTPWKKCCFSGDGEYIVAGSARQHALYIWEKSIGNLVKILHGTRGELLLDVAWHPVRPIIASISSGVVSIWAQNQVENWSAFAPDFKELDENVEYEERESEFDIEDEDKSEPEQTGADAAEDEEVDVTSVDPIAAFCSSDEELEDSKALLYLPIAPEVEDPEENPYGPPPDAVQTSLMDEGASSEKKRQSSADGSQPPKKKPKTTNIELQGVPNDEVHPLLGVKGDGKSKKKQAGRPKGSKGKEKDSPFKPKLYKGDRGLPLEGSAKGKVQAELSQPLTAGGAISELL
# [15] = molecular target: Small ribosomal subunit protein eS6 (UniProt P62753); assay: other; cross-linking mass spectrometry; other
# [16] = molecular target: Small ribosomal subunit protein uS14 (UniProt P62273); assay: other; cross-linking mass spectrometry; other
# [17] = molecular target: Small ribosomal subunit protein uS7 (UniProt P46782); assay: other; cross-linking mass spectrometry; other
# [18] = molecular target: Ubiquitin-ribosomal protein eS31 fusion protein (UniProt P62979); assay: other; cross-linking mass spectrometry; other
# [19] = molecular target: DNA-directed RNA polymerase II subunit RPB9 (UniProt P36954); assay: other; affinity purification or IP with mass spectrometry; other
# [20] = molecular target: DNA-directed RNA polymerase II subunit RPB2 (UniProt P30876); assay: other; affinity purification or IP with mass spectrometry; cross-linking mass spectrometry; other
# [21] = molecular target: Actin, alpha skeletal muscle (UniProt P68133); assay: cross-link between two proteins; cross-linking mass spectrometry; other
# Sequence of Replication factor C subunit 4, P35249 (P35249 whole entry): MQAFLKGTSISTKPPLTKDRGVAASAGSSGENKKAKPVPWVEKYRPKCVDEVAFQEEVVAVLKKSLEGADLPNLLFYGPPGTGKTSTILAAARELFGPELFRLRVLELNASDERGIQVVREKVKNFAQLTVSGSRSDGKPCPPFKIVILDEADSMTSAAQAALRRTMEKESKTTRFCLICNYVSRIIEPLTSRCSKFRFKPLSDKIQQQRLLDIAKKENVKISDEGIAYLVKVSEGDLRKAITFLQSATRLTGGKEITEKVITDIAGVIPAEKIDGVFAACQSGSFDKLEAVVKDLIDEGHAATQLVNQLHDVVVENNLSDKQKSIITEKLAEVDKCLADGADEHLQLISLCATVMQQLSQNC
# Sequence of Histone-lysine N-methyltransferase 2A, Q03164 (Q03164 whole entry): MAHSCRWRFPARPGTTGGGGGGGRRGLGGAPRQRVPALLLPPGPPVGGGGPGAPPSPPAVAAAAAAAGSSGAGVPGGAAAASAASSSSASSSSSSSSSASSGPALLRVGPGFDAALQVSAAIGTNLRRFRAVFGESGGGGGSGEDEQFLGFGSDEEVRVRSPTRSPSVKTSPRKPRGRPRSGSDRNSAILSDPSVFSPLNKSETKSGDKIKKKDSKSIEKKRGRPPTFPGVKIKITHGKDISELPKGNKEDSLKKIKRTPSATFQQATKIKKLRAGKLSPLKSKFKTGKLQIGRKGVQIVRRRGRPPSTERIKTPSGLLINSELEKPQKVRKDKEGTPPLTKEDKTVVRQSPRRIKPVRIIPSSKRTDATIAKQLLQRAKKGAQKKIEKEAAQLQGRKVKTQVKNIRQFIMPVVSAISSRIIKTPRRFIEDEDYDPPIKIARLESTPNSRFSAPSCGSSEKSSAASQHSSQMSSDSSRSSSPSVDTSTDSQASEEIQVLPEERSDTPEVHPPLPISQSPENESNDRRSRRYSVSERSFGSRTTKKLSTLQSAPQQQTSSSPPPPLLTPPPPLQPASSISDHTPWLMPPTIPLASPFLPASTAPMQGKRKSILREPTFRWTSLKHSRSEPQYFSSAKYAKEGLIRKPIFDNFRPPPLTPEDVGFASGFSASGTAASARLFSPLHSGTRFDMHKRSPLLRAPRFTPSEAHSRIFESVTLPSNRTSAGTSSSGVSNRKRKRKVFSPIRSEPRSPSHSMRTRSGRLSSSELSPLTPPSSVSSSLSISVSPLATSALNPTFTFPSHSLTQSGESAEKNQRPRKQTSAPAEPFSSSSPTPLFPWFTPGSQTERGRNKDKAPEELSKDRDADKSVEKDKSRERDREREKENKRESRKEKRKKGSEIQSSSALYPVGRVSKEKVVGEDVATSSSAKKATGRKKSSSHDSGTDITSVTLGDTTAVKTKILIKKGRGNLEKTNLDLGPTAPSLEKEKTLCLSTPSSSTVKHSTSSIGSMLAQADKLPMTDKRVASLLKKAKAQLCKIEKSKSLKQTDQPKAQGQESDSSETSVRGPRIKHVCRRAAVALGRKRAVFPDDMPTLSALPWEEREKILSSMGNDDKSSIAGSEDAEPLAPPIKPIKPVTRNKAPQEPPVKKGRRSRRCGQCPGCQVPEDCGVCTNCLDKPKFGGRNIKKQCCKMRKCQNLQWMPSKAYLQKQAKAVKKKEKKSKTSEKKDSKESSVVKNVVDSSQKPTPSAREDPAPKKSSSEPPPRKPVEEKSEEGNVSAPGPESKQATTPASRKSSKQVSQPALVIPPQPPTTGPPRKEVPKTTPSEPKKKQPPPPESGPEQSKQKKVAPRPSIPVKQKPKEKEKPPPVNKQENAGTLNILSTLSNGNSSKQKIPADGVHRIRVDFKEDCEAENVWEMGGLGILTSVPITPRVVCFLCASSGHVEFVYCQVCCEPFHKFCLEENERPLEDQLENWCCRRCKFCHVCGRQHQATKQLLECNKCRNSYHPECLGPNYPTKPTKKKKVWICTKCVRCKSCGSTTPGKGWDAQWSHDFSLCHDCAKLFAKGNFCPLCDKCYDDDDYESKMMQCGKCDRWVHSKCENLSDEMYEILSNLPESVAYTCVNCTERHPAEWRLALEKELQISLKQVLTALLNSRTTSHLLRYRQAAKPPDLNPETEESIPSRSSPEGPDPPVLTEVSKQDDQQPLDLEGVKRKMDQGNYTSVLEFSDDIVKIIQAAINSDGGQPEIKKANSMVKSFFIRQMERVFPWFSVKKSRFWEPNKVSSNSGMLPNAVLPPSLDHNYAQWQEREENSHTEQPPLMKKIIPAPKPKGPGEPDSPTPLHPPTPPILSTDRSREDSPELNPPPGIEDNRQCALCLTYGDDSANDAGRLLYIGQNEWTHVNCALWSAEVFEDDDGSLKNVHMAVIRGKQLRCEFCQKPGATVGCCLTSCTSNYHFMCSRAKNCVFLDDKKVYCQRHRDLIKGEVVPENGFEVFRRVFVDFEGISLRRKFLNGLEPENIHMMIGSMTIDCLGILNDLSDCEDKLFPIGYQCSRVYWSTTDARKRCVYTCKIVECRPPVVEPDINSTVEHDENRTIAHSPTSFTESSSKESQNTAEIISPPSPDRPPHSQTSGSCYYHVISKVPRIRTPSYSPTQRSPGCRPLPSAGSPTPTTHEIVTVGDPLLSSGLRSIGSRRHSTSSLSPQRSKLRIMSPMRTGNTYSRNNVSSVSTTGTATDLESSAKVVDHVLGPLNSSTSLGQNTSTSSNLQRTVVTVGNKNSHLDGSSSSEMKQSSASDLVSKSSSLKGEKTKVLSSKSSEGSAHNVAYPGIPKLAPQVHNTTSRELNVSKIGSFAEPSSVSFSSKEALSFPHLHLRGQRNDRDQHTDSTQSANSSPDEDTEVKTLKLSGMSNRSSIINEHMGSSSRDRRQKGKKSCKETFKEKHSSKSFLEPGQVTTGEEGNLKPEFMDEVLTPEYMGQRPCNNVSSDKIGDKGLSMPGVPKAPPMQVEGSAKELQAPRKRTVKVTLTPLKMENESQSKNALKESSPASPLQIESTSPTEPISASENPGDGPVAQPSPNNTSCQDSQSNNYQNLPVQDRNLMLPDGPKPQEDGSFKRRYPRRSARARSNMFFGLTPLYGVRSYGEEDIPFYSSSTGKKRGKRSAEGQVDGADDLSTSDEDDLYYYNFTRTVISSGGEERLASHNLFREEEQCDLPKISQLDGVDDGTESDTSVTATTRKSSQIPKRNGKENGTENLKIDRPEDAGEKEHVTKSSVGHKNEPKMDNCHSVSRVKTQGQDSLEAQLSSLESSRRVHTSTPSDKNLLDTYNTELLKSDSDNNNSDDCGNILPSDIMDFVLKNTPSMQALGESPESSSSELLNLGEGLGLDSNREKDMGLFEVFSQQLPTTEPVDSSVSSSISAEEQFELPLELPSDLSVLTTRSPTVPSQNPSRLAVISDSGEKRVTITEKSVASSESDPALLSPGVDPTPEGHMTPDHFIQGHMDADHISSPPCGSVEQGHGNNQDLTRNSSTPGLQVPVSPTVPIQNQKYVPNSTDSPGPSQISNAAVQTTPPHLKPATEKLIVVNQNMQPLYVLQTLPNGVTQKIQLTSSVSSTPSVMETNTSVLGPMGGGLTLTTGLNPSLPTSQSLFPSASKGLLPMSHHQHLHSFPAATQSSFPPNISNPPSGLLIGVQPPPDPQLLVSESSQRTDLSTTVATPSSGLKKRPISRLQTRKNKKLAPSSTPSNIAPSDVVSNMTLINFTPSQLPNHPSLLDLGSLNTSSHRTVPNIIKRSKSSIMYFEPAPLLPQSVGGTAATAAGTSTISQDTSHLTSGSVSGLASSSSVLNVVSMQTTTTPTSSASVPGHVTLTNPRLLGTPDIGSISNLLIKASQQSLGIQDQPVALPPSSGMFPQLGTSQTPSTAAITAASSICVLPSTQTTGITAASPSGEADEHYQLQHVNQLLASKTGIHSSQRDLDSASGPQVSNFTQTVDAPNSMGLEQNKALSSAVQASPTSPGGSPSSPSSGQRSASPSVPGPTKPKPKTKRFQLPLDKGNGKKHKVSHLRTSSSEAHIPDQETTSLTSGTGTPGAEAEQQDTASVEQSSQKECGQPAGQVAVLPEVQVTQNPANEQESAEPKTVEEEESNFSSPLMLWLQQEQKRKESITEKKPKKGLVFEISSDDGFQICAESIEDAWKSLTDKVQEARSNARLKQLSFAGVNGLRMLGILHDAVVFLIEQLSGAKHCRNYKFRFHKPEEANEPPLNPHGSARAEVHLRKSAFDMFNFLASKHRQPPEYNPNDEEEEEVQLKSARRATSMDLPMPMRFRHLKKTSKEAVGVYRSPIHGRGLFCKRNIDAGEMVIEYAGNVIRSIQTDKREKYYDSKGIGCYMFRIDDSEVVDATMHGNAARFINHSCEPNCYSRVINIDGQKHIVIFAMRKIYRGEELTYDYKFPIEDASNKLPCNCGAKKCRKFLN
substance,measurement,setting,value
"Large ribosomal subunit protein uL1, P62906",listed as a hit,[1],yes
"Actin, cytoplasmic 1, P60709",listed as a hit,[2],yes
"Bromodomain-containing protein 4, O60885",listed as a hit,[3],yes
"DNA-directed RNA polymerase II subunit RPB4, O15514",listed as a hit,[4],yes
same,listed as a hit,[5],yes
"Non-histone chromosomal protein HMG-17, P05204",listed as a hit,[6],yes
"Large ribosomal subunit protein uL4, P36578",listed as a hit,[7],yes
same,listed as a hit,[8],yes
same,listed as a hit,[9],yes
"Large ribosomal subunit protein eL32, P62910",listed as a hit,[10],yes
"Parafibromin, Q6P1J9",listed as a hit,[11],yes
"RNA polymerase-associated protein CTR9 homolog, Q6PD62",listed as a hit,[11],yes
"Eukaryotic initiation factor 4A-III, P38919",listed as a hit,[12],yes
"Replication factor C subunit 4, P35249",listed as a hit,[13],yes
"Histone-lysine N-methyltransferase 2A, Q03164",listed as a hit,[14],yes
"Small ribosomal subunit protein uS17, P62280",listed as a hit,[15],yes
"Small ribosomal subunit protein uS10, P60866",listed as a hit,[16],yes
"Small ribosomal subunit protein eS19, P39019",listed as a hit,[17],yes
"Small ribosomal subunit protein eS1, P61247",listed as a hit,[18],yes
"Small ribosomal subunit protein uS7, P46782",listed as a hit,[18],yes
"DNA-directed RNA polymerase II subunit RPB1, P24928",listed as a hit,[19],yes
same,listed as a hit,[20],yes
"Actin, cytoplasmic 2, P63261",listed as a hit,[21],yes
